Assay outcomes deposited in PubChem BioAssay by National Center for Advancing Translational Sciences (NCATS).
Only some compounds are listed: those with a hit (about 9% of all), similar ones and a draw of the others.
ALDH1A1 inh – blocks purified human ALDH1A1 activity; Purified ALDH1A1, NADH fluorescence, propionaldehyde substrate; Potency, µM (doses to about 75.3 µM), for the others: at the top dose activity, negative = inhibition, actives largely listed as inhibitors; hit rate 7.3% among 220,000;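 also: potency is read from the fitted curve at half-maximal effect; plate controls were no enzyme wells and a reference inhibitor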
HPGD inh – blocks human HPGD enzyme activity | AID 894 | P15428 | purified HPGD, NADH fluorescence kinetic, PGE2 substrate | Potency, µM, without a hit: top-dose activity change, negative = inhibition, hits mostly inhibitors | hit rate 4.3% among 150,000; also: potency is read from the fitted curve at half-maximal effect
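20 nM HPGD preincubated 15 min at room temperature with compound in 50 mM Tris-HCl pH 8, 0.01% Tween 20. Started with 1 mM NAD+ and 30 uM prostaglandin E2; NADH fluorescence (360/450 nm) read 5 times over 30-s intervals, last minus first.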
IMPase inh – IMPase inhibition in cells; inhibition (IP1 accumulation), % at 46.1 µM; CHO-M1 cells, IP1 accumulation, HTRF TR-FRET ratio; P97697; 120,000 tested, under 10 active; active = well fitted curve in the direction sought with a large enough effect in the signal ratio, not every such curve was filed as active; inconclusive = small, poorly fitted or top-dose-only effect, or a change in a side signal; inactive = no such curve, though single readings can be large or run the other way; the % refers to the signal ratio;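 also: cells stimulated with carbachol in lithium chloride buffer; plate controls were DMSO basal wells for no effect and reference inhibitor wells for full effect; higher means more IMPase inhibition seen as more IP1 and lower FRET ratio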
Target sequence (P97697 whole entry, looked up): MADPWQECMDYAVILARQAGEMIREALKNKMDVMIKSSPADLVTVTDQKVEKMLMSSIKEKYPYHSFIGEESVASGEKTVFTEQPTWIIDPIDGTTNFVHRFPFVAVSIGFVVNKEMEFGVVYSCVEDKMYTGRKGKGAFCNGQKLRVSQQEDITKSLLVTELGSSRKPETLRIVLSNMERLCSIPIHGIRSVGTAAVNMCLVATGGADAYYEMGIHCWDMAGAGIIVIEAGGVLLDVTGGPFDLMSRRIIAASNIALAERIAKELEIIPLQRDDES
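In this qHTS, compounds (final up to 46 uM) act on CHO-M1 cells that are then activated through the M1 receptor with carbachol, in pH 7.4 buffer containing 50 mM LiCl, for 30 min. IP1 accumulation is quantified by the IP-One immunoassay.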
* marks the source's active call; other numbers are inactive results; ? = inconclusive; · = no result shown; [ ] = another dose, or the depositor's remark. Unless noted, calls follow the shape of the dose curve; as a rule, active = well fitted inhibition curve with a large enough effect (not every such curve was filed as active); inconclusive = small, poorly fitted or top-dose-only effect, or another doubt; inactive = no such curve, though single readings can be large or run the other way. Unless noted, % is scaled to controls: 0 for no effect and ±100 for the full control effect.

SMILES	ALDH1A1 inh	HPGD inh	IMPase inh
CCOC(=O)c1c(C)[nH]c(C)c1C(=O)CSc1nc2ccccc2c(=O)n1-c1ccc(CC)cc1	?	-7%	·
COc1cc(SC#N)ccc1N=Cc1c(C)[nH]n(-c2cccc3ccccc23)c1=O	0.45µM*	?	-4
CCCCC(=O)NCc1ccc2c(c1)cc(C)n2C	-5%	1.1µM*	-8
CCC(=O)Nc1c(OC(=O)CC)ccc2c(C)cc(=O)oc12	?	?	-17
CCCOC(=O)Nc1ccc(C(N)=O)cc1	?	-20%	-3
Cc1noc(C)c1-c1nccc(NCc2ccccc2)n1	34%	·	·
CCn1cc(Br)c(C(=O)NN)n1	25µM*	-12%	-2
O=C(NCc1ccco1)c1csc2c1CCCCC2	?	6.3µM*	2
COc1ccc2nc(C)cc(SCC(=O)N/N=C/c3ccccc3)c2c1	3%	-18%	·
COc1ccccc1N1CCN(C(=O)NC23CC4CC(CC(C4)C2)C3)CC1	6%	·	·
COc1cc([N+](=O)[O-])ccc1NC(=O)CN1CCN(C(=O)c2ccco2)CC1	4%	·	·
Cc1ccc(Cl)cc1NC(=O)COC(=O)C12CC3CC(CC(C3)C1)C2	-5%	-12%	?
O=C(C1CCN(C2CC(=O)N(c3ccc(Cl)cc3)C2=O)CC1)N1CCOCC1 (stereo not drawn)	13µM*	-9%	3
NC1C(O)OC(CO)[C@@H](O)[C@@H]1O[C@H]1O[C@@H](C(=O)O)C(O)C(O)C1O (stereo partly drawn)	4%	-4%	·
CC(C)=CCOc1ccc(/C=C/C(=O)c2ccc(OCC=C(C)C)cc2OCC(=O)O)cc1	-6%	11µM*	·
N=C(N)SCc1cccc2c(=O)cc(-c3ccccc3)oc12	-9%[13.5 µM]	-11%	·
Cc1cc(C(=O)CSc2nnc(-c3cccs3)n2Cc2ccccc2)c(C)n1C	?	-4%	13
COC(=O)c1ccccc1NC(=O)CN1CCC(NC(=O)c2ccccc2C)CC1	20µM*	-4%	9
Cc1ccc(Sc2c(O)c3ccccc3n(C)c2=O)cc1	-6%	-9%	·
CCc1ccc(C(=O)CN2C(=O)NC(C)(CCc3ccccc3)C2=O)cc1 (stereo not drawn)	5%	-4%	2
CC(=O)NC(Cc1ccc(C(C)C)cc1)C(=O)NC1CCN(C(=O)c2cccc(C)c2)CC1 (stereo not drawn)	25µM*	·	·
Cc1cc(F)ccc1S(=O)(=O)Nc1cc2c(C(=O)O)c(C)oc2c2ccccc12	·	·	-12
CCOc1cc(C)c(-c2onc(C(F)(F)F)c2-c2csc(C)n2)c(O)c1	1%	-12%	2
Cc1c(Br)c([N+](=O)[O-])nn1CC(=O)Nc1ccc(C(N)=O)cc1	-1%	·	·
CC1(C)CC(=O)c2sc(NC(=O)Cc3cccs3)nc2C1	0.79µM*	-24%	0
SMILES	ALDH1A1 inh	HPGD inh	IMPase inh
COc1cc(NC(=O)C2CCC(CNc3c(N4CCCCC4)c(=O)c3=O)CC2)cc(OC)c1 (stereo not drawn)	8%	-9%	-6
O=C(NC1CCCCC1)C1CCN(c2cnccn2)CC1	15%	-11%	0
N#CC(c1ccccc1)N(CCCCl)C(=O)c1ccc(Br)cc1 (stereo not drawn)	?	-10%	·
COCCNC(=O)Cn1cc(C(=S)N2CCCCC2)c2ccccc21	-12%	·	·
CC(C)(C)C(=O)CC1(O)C(=O)N(Cc2ccc(Cl)cc2)c2ccccc21 (stereo not drawn)	?	-7%	13
O=[N+]([O-])c1ccc(N/N=C\c2cccnc2)nc1	-9%	·	·
COc1ccc(-c2ccc(S(=O)(=O)n3nc(OC(=O)c4cccs4)cc3N)cc2)cc1	1%	·	·
CC(=O)S[C@@H]1CC2=CC(=O)CC[C@@]2(C)[C@H]2CC[C@]3(C)[C@H](CC[C@@]34CCC(=O)O4)[C@H]12	·	·	-2
C#CCN(C(=O)Nc1ccccc1)c1ccccc1	7%	-15%	·
CC(=O)NCCCc1c[nH]c2ccc(Cl)cc12	0%	-14%	3
O=C(Cc1ccccc1)Nc1cccc(N2C(=O)C=CC2=O)c1	0.71µM*	3.5µM*	·
COc1cc2c(cc1OC)-c1c(OC)c(OC)cc3ccnc(c13)C2=O	-4%	8.9µM*	24
CCC(C)(C)NC(=O)C(c1cccnc1)N(C(=O)c1csnn1)c1ccccc1 (stereo not drawn)	4%	·	·
O=C(Nc1nnc(COc2ccc(Cl)cc2)s1)c1cccs1	10µM*	25µM*	5
O=C(NCC1CCCO1)c1ccc(COc2ccc(Br)cc2)cc1 (stereo not drawn)	?	7.1µM*	·
COc1ccccc1NC(=O)c1sc2nc(C)c(C(=O)Nc3ccc(C)cc3C)c(-c3ccc(C)o3)c2c1N	·	·	0
